Sm TGR inh: inhibitors of Schistosoma mansoni thioredoxin glutathione reductase; Potency, µM (titrated, usually from 114 µM), most hits filed as inhibitors; AID 485364; 3% of 360,000 active; purified TGR, DTNB reduction, TNB absorbance 405 nm; active means well fitted inhibition curve with a large enough effect; inconclusive means small, poorly fitted or top-dose-only effect; inactive means no such curve, though single readings can be large or run the other way; further: nearly all actives have a fitted effect of over 60% in size
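Kinetic colorimetric format: TGR-catalysed, NADPH-driven DTNB reduction monitored via TNB absorbance. Enzyme dispensed at 20 nM; compound exposure 15 min at room temperature before reaction start.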
FMDV antiviral: antivirals against foot and mouth disease virus; FMDV antiviral cell-based qHTS; Potency, µM (top dose mostly 57.9 µM), most hits filed as inhibitors; 1.2% of 410,000 active; AID 1159524; calls by dose curve; tested in HEK293T cells; further: read-out not given here; nearly all actives have a fitted effect of over 45% in size
CHX counter: counter-screen hit for Shiga toxin inhibitors, cycloheximide. AID 2314. 12% of 300,000 active. cell reporter, cycloheximide protein synthesis inhibition counterscreen. max response, %; in the data active means max response mostly above about 13%, no sharp cut-off; inactive means mostly below about 14%; further: read at 38.3 µM for the half of the compounds with a filed dose
Shiga toxin inh: Shiga toxin inhibition; Vero cells, Shiga toxin protein synthesis inhibition reporter; inhibition, % at 38.7 µM; 9.2% of 290,000 active; in the data active means inhibition mostly above about 28%, no sharp cut-off; inactive means mostly below about 43%
Of the large screens only hits and unclear results are named; the others gave an inactive call. Shown are actives, neighbours in structure and some others; about 12% of the full set was active somewhere.

O=C1c2ccccc2C(=O)C1(CO)c1ccc(OC(F)F)cc1	CHX counter 53.3, Shiga toxin inh 26.8
CC(=O)[C@@H]1[C@@H](C(=O)c2ccc(F)cc2)[C@]2(C(=O)Nc3ccccc32)[C@H]2C=Cc3cc(F)ccc3N12	Sm TGR inh 50µM
O=C1C(Cl)=C(NS(=O)(=O)c2ccc([N+](=O)[O-])cc2)C(=O)c2ccccc21	Sm TGR inh 0.89µM, FMDV antiviral inconclusive
COCC(=O)Nc1nc(-c2ccccc2)ns1	CHX counter 34.7
CCOC(=O)[C@]12Cc3c(cc(OC)c(OC)c3OC)[C@H]1N(Cc1ccccc1)C(=O)c1cc(F)c(F)cc12	none (no result: Sm TGR inh, CHX counter, Shiga toxin inh)
CCOC(=O)c1c(C)[nH]c(N=Nc2ccccc2)c1C	CHX counter 54, Shiga toxin inh 82
CCOC(=O)c1c(C)c(-c2ccccc2)n(CC(=O)NCc2cccc(OC)c2)c1C	none (no result: CHX counter, Shiga toxin inh)
COCCNC(=O)CSc1nc(-c2ccccc2)cs1	CHX counter 25, Shiga toxin inh 45
COc1ccc(NC(=O)O/N=C2/CCCc3ccc(OC)cc32)cc1	none
O=C(N/N=C/c1ccc2c(c1)OCO2)C1CC1	CHX counter 37, Shiga toxin inh 49
Cc1ncc(CO)c(/C=N/NC(=S)Nc2ccc(F)cc2)c1O	none
CC(=O)c1cccc(NC(=O)Nc2ccc3c(c2)OCO3)c1	CHX counter 38, Shiga toxin inh 88
Cc1ccc(C(=O)CNc2ccccc2C)cc1	CHX counter 42.2, Shiga toxin inh 118.2
Cc1nn(Cc2ccccc2Cl)c2sc(C(=O)NC(C)(C)C)cc12	none
COc1ccc(-n2c(=O)c3c4c(sc3n(Cc3c(F)cccc3Cl)c2=O)CN(C(C)=O)CC4)cc1OC	none (no result: CHX counter, Shiga toxin inh)
COc1cc(/C=C(/C#N)c2ccccc2)ccc1Oc1ccc([N+](=O)[O-])cn1	FMDV antiviral inconclusive
CCC(C(=O)Nc1cc(OC)cc(OC)c1)n1nc(-c2ccc(C)c(C)c2)ccc1=O (stereo not given)	none (no result: CHX counter, Shiga toxin inh)
COc1cccc(C(=O)Nc2ccccc2)c1	CHX counter 35.3, Shiga toxin inh 63.9
COc1ccc(NC(=S)NC(=O)/C=C/c2ccco2)cc1	Sm TGR inh 10µM, CHX counter 43.3, Shiga toxin inh 100.8
CCOC(=O)c1c(-c2ccc(C)o2)csc1NC(=O)CN1CCCCC1	Sm TGR inh 8.9µM, FMDV antiviral inconclusive
Clc1ccccc1-c1nnc(-c2ccccc2Cl)o1	CHX counter 32, Shiga toxin inh 68 (no result: FMDV antiviral)
CCOC(=O)C1CCN(C(=O)Cn2ncc3c4ccccc4n(Cc4ccc(F)cc4)c3c2=O)CC1	none (no result: CHX counter, Shiga toxin inh)
O=Cc1cc(-c2ccccc2)[nH]c1-c1ccccc1	CHX counter 23.7 (no result: Shiga toxin inh)
CCCCOc1ncnc2c1[nH]c1ccc(OC)cc12	CHX counter 56.1, Shiga toxin inh 77.2
Cc1cccc(NC(=O)CSc2ccc(-c3cccs3)nn2)c1C	CHX counter 13.3
CCOc1ccc(CC(=O)N/N=C/c2cccnc2)cc1	none
S=C(Nc1ccc(Nc2ccccc2)cc1)Nc1ccccn1	CHX counter 37.5, Shiga toxin inh 100.0 (no result: Sm TGR inh)
CCCCNC(=O)CCCN1C(=O)CCn2nc(-c3cccn3C)cc21	none (no result: CHX counter, Shiga toxin inh)
O=C(CCC1CCCC1)Nc1ccc([N+](=O)[O-])cn1	CHX counter 35, Shiga toxin inh 54
Cc1ccc(-n2c(=O)c3sc4ccccc4c3n(C)c2=O)cc1F	none (no result: CHX counter, Shiga toxin inh)
COc1ccc2c(=O)c(-c3ccc4c(c3)OCO4)coc2c1	CHX counter 68, Shiga toxin inh 76
Cc1nc(-c2ccccc2)sc1CCNS(=O)(=O)c1ccccc1	none (no result: CHX counter, Shiga toxin inh)
COc1cc(/C=C(\C#N)c2nc3ccccc3[nH]2)ccc1OCc1ccccc1F	none (no result: CHX counter, Shiga toxin inh)
COc1ccc(NC(=O)c2ccc3c(c2)CCN3S(C)(=O)=O)cc1	none (no result: Sm TGR inh, CHX counter, Shiga toxin inh)
Cc1ccc(NC(=O)Cn2cccc2)c(C)c1	none
CCC1(c2ccccc2)C(=O)N(C(=O)OC(C)(C)C)N1C(=O)OC(C)(C)C (stereo not given)	none (no result: CHX counter, Shiga toxin inh)
O=C(/C=C/c1ccco1)NC(=S)Nc1ccc(Cl)cn1	Sm TGR inh 35.5µM, Shiga toxin inh 88.4
CC(=O)c1cccc(OCC(=O)N2CCCc3ccccc32)c1	CHX counter 23
CCCN(CCC)CC(O)CN(c1ccccc1)S(=O)(=O)c1ccc(C)cc1 (stereo not given)	none
Cc1cccc(N2CCN(C(=O)CN3C(=O)C4CC=CCC4C3=O)CC2)c1C (stereo not given)	Shiga toxin inh 76
Cc1cccc(C(=O)Nc2sc3c(c2C(=O)Nc2ccccc2)CCC3)c1	none (no result: CHX counter, Shiga toxin inh)
O=C(Cn1c(=O)c(C(F)(F)F)nc2ccccc21)Nc1cccc(Br)c1	none (no result: CHX counter, Shiga toxin inh)
COc1ccc(-c2nc3ccccc3n3c(-c4cccc(C)c4)c4c(=O)n(C)c(=O)n(C)c4c23)cc1OC	FMDV antiviral inconclusive (no result: CHX counter, Shiga toxin inh)
CCOC(=O)C1(CCOC)CCN(Cc2ccncc2)CC1	none
CCOC(=O)c1sc2ccccc2c1OC(=O)c1ccc(C)cc1	none
CC(=O)c1cccc(NC(=S)NCCc2ccc(F)cc2)c1	Sm TGR inh inconclusive
CSc1ncccc1C(=O)NCCN1Cc2ccccc2OC(c2ccccc2F)C1 (stereo not given)	none (no result: Sm TGR inh, CHX counter, Shiga toxin inh)
NNCc1cccc(O)c1	CHX counter 34.6, Shiga toxin inh 102.1
CCCn1c(SCC(=O)Nc2ccccc2OC)nnc1-c1ccco1	none
CC(=O)N1N=C(c2ccccc2)CC1c1cn(Cc2ccccc2)c2ccccc12 (stereo not given)	FMDV antiviral 32µM
O=C(c1cccs1)N1N=C(c2ccccc2)CC1c1ccccc1O (stereo not given)	none
S=C(NCc1ccco1)Nc1ccc(Br)cc1Cl	Sm TGR inh inconclusive, CHX counter 18
COc1cc(Cl)c(C)cc1NC(=O)c1ccccc1-n1cnnn1	none (no result: Sm TGR inh, CHX counter, Shiga toxin inh)
O=C(NC(=S)Nc1ccc(S(=O)(=O)N2CCCC2)cc1)C1CC1	none (no result: Sm TGR inh)
CCOc1ccc(OCc2ccc(C(=O)N3N=C(C(F)F)CC3(O)C(F)F)o2)cc1 (stereo not given)	none
CC(C)c1cc(C(=O)NC(C)c2ccccc2)no1 (stereo not given)	none (no result: CHX counter, Shiga toxin inh)
CSCCC(NC(=O)c1ccccc1)C(=O)OCC(=O)Nc1ccc(C)c(Cl)c1 (stereo not given)	none
O=C(CC1CCCC1)Nc1cccc(Br)c1	CHX counter 17, Shiga toxin inh 56
O=C(Cn1cnc2c(cnn2-c2ccc(F)cc2)c1=O)OCc1ccccc1	none
Cc1ccccc1OCC(=O)N/N=C/c1ccc2c(c1)OCCO2	CHX counter 31
Cc1ccccc1-c1nc(CS(=O)(=O)CC(=O)NCC(C)c2ccccc2)c(C)o1 (stereo not given)	none (no result: CHX counter, Shiga toxin inh)
Fc1ccc(/C=N/NC(=S)Nc2cccnc2)cc1F	none
Cc1ccccc1-c1nc(Cc2ccc(Cl)cc2)no1	CHX counter 25
Cc1nn(C)c(C)c1CCC(=O)NC1CC(C)(C)Cc2c1cnn2-c1ccccc1 (stereo not given)	none
O=C(NNC(=O)C1CC=CCC1C(=O)O)c1cccs1 (stereo not given)	none
N/C(=N\NC(=O)c1cccc(F)c1)c1cc2ccccc2oc1=O	CHX counter 26, Shiga toxin inh 34
CC1=C(C(=O)Nc2ccccc2)C(CC(C)C)n2nc(SCc3ccccc3C)nc2N1 (stereo not given)	none (no result: CHX counter, Shiga toxin inh)
Oc1ccc(/C=N/Nc2ccc3ccccc3c2)c(O)c1	Sm TGR inh 45µM, CHX counter 31, Shiga toxin inh 44

Assay outcomes as filed in PubChem BioAssay.
